This passage reports inhibition results from PubChem BioAssay AID2315 (National Center for Advancing Translational Sciences (NCATS), 2010).

About 27,000 (9.3%) of roughly 290,000 compounds were called active. The full list was thinned out, with actives kept by preference. Values without a mark were called inactive. Rule as the data show it: active = inhibition mostly above about 28% (no sharp cut-off); inactive = mostly below about 43%.

A short description of this experiment: A qHTS for Small Molecule Inhibitors of Shiga Toxin. As to inhibition: 0% is about no effect. As to conditions: Vero cells, Shiga toxin protein synthesis inhibition reporter; at 38.7 µM, hits give high values.
As usually defined, the inhibition is the drop in the measured response relative to a control, in per cent. Take `N/C(=N\OC(=O)CCc1ccccc1)c1ccc(Cl)cc1`: the inhibition is 61% (active).

In the case of `O=C1OC2(CCCCC2)CC2=C1C1O[C@](c3ccsc3)(Cc3ccccc31)O2`, the inhibition entry is “inactive”.

As for `Cc1ccc(N2CCN(c3ccc([N+](=O)[O-])cn3)CC2)c(C)c1`, the inhibition is -5.14%.

Turning to `CC1CCCN(CC(=O)Nc2cc(Cl)ccc2Oc2ccccc2)C1` (stereo not drawn), the inhibition is 0.789%.

`CC(=O)c1cc(C#N)c(SCC(=O)C(C)(C)C)nc1C`: the inhibition is 89.1% (active).

In the case of `COc1ccc(NC(=O)CCS(=O)(=O)c2cc3c(cc2Cl)NC(=O)CO3)cc1OC`, the inhibition is -4.27%.

As to `Cc1ccc(S(=O)(=O)N(C)CC(=O)OCC(=O)Nc2ccccc2)cc1`, the inhibition was 10.4%.

On to `COCCNC(=O)c1ccc2nc(Cc3ccc(OC)c(OC)c3)oc2c1`, for which the inhibition is 30.7% (active).

With `COC(=O)c1sccc1NC(=O)c1cc(OC)c(OC)c(OC)c1`, the inhibition was 14.1%.

For the compound `COc1ccc(S(=O)(=O)c2c[nH]c(=S)[nH]c2=O)cc1Cl`, the inhibition was -4.21%.

For the compound `Cn1cc(CCC(=O)NC2CC2)c2ccccc21`, the inhibition was 11.7%.

Take `Cc1cccc(NC(=O)NC2(C)CCS(=O)(=O)C2)c1` (stereo not drawn): the inhibition is 11.8%.

As to `COc1ccc(C2(C)NC(=O)N(CC(=O)c3ccc4c(c3)OCO4)C2=O)cc1` (stereo not drawn), the inhibition was 20.5%.

As for `CCCC1=Nc2cc(C(=O)NCCN3CCCC3)ccc2Sc2ccccc21`, the inhibition was -5.59%.

On to `CC1Sc2ccc(S(=O)(=O)CCC(=O)NCc3ccccc3Cl)cc2NC1=O` (stereo not drawn), for which the inhibition was 11.4%.

As to `O=C(Nc1cccc2cccnc12)c1cccc(Cl)c1`, the inhibition was 87.7% (active).

Regarding `CN(C)c1ccc(S(=O)(=O)NCC(=O)NCC2CCCCC2)cc1[N+](=O)[O-]`, the inhibition was 3.92%.

For the compound `O=c1[nH]c(=S)n(C2CC2)c(O)c1/C=N/N1CCOCC1`, the inhibition is -6.68%.

Regarding `O=C(Nc1cccn(Cc2ccccc2Cl)c1=O)NC1CCCCC1`, the inhibition is 33%.

With `COc1ccc(OCC(=O)NCCS(=O)(=O)N2CCN(c3ccc(F)cc3)CC2)cc1`, the inhibition was -4.29%.

Turning to `O=C(Nc1ccccc1)Nc1ccc(C(F)(F)F)cn1`, the inhibition was 53% (active).

`COc1ccc(SC[C@H](Cc2ccccc2)N2CCN(CCc3ccccc3)CCC2=O)cc1`: the inhibition was -7.36%.

On to `CCCc1cc(=O)oc2cc(OCC(=O)Nc3ccc(CN4CCOCC4)cc3)c(Cl)cc12`, for which the inhibition was -1.59%.

On to `CCn1c(SCC(=O)Nc2nc3ccc(OC)cc3s2)nnc1-c1ccoc1C`, for which the inhibition was 56.7%.

Take `COc1ccc(-c2nnc(NC(=O)CS(=O)(=O)c3ccc(Cl)cc3)o2)c(OC)c1`: the inhibition is 3.54%.

For `COCC1CCN(C(=O)C2CCC(=O)N(CC3CCCCC3)C2)CC1` (stereo not drawn), the inhibition is 19.8%.

As to `O=C(/C=C/Nc1ccc(S(=O)(=O)Nc2cnc3ccccc3n2)cc1)c1cccnc1`, the inhibition was 44.7% (active).

In the case of `COC(=O)c1ccc(OC(=O)c2nn(C)cc2Cl)c(OC)c1`, the inhibition is 8.13%.

For the compound `N#CC(C#N)=CN=c1ccn(Cc2ccc(Cl)cc2Cl)cc1`, the inhibition is 1.18%.

Regarding `O=c1[nH]c(SCc2ccccc2)nnc1-c1ccccc1`, the inhibition was 36.4% (active).

On to `COc1ccc(N2CCN(C(=O)CSc3nnc4ncccn34)CC2)cc1`, for which the inhibition was -8.3%.

On to `CCN1C(=O)C(CC(=O)Nc2cc(C)ccc2C)SC1=Nc1ccc(S(N)(=O)=O)cc1` (stereo not drawn), for which the inhibition is 28.8%.

`O=C(c1c(F)cccc1F)N1CCN(S(=O)(=O)c2ccc3c(c2)OCCO3)CC1`: the inhibition is 2.06%.

Turning to `CC(C)c1c(C(=O)N/N=C/c2ccc(-c3ccccc3)cc2)nnn1-c1nonc1N`, the inhibition was -5.37%.

Take `O=C(C(=O)N1CCc2ccccc2C1)N1CCc2ccccc2C1`: the inhibition is 8.23%.

`CCCc1nc2scc(-c3ccc(C)cc3)c2c(=O)n1N`: the inhibition was 44.2%.

`COc1ccc(CN(C)C(=O)c2cc(-c3ccc(C)cc3C)nc3ccccc23)c(OC)c1OC`: the inhibition was -8.91%.

As to `CCC(C(=O)NCCC(C)C)N(Cc1ccccc1Cl)C(=O)c1snc(C(N)=O)c1N` (stereo not drawn), the inhibition was -5.11%.

Take `COc1cccc(CNCc2ccc3c(c2)OCO3)c1`: the inhibition is -0.994%.

Turning to `COc1cccc(CNS(=O)(=O)c2ccc3c(c2)N(C(C)=O)CCS3)c1`, the inhibition was -13.7%.

For the compound `COc1ccc(CNC(=O)c2cc(C(=O)C3CC3)c[nH]2)cc1`, the inhibition is 27.9%.

As for `COc1ccc(C(CCN2CCOCC2)c2c(OC)cc(OC)c3c2OC(=O)CC3c2ccc(OC)cc2)cc1` (stereo not drawn), the inhibition was -0.588%.

Regarding `CC(C)NC(=O)c1ccc(Cl)cc1Cl`, the inhibition is 8.65%.

`O=C(c1ccc(S(=O)(=O)c2ccccc2)cc1)N1CCCCCC1`: the inhibition is 1.55%.

For the compound `CCc1cc(-c2nnc(SCC(=O)NC3CC3)n2C)cs1`, the inhibition was 14.1%.

On to `CC(=O)NCCC(=O)Nc1nc(-c2ccc3c(c2)OCCO3)cs1`, for which the inhibition was 50% (active).

On to `O=C(Nc1cccnc1)c1cc2cc(Br)ccc2oc1=O`, for which the inhibition is 28.7%.

On to `Cc1ccc(Cl)cc1NC(=O)COC(=O)CC(C)(C)C`, for which the inhibition is -3.98%.

For the compound `Cc1nn2c(c1-c1ccccc1)N=C(c1ccco1)CC2c1ccccc1` (stereo not drawn), the inhibition was 103% (active).

Take `COc1ccc(-n2nc(C(=O)NCC(=O)N3CCN(c4ccccc4OC)CC3)c3ccccc3c2=O)c(OC)c1`: the inhibition was 73.3% (active).

In the case of `CC(=O)Nc1ccc(Oc2ccc3c(c2)C(=O)NC3=O)cc1`, the inhibition was -7.33%.

As to `COc1ccc(N(C)S(=O)(=O)c2ccc3c(c2)CC(C)N3C(=O)C2CC2)c(OC)c1` (stereo not drawn), the inhibition is 14.9%.

In the case of `O=C(c1n[nH]c2c1CCC2)N1CCCC(Nc2cccc(F)c2)C1` (stereo not drawn), the inhibition was -2%.

Take `Cc1cccc(CSc2ccc(-c3cccs3)nn2)c1`: the inhibition was 36.9% (active).

As for `Cc1ccccc1OC/C(O)=C(\C#N)c1nc2ccccc2[nH]1`, the inhibition is -10.2%.

Consider `Cc1nc(CNS(=O)(=O)c2cccnc2)cs1`, for which the inhibition was -1.16%.

`CC(C)NS(=O)(=O)c1ccc(OCC(=O)NC2CCCCCC2)cc1`: the inhibition is -16.9%.

In the case of `CC(C)(C)c1cc(C(=O)NCc2cccnc2)ccn1`, the inhibition is -3.32%.
